Laboratory results as given in article PMC5540273 (PLoS ONE, 2017).

Assays:
Conditions in all cases: concentration: 1 μM, replicates: in singlicate; n = 1
[1] = test system: EPHB4
[2] = test system: EPHB6
[3] = test system: ERBB2
[4] = test system: ERBB3
[5] = test system: ERBB4
[6] = test system: T1, ERK1
T1 construct: gene MAPK3

[7] = test system: T2, ERK2
T2 construct: gene MAPK1

[8] = test system: T3, ERK3
T3 construct: gene MAPK6

[9] = test system: T4, ERK4
T4 construct: gene MAPK4

[10] = test system: T5, ERK5
T5 construct: gene MAPK7
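Also: KINOMEscan kinase panel screen.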

SMILES	%Inh [1] [%]	%Inh [2] [%]	%Inh [3] [%]	%Inh [4] [%]	%Inh [5] [%]	%Inh [6] [%]	%Inh [7] [%]	%Inh [8] [%]	%Inh [9] [%]	%Inh [10] [%]
COc1ccc(Nc2nccc(-c3ccc(NC(=O)c4cc5cc(F)ccc5[nH]4)cc3)n2)cc1 [GSK1229496]	16	6	38	13	6	0	0	0	0	0
COc1cc2ncnc(Nc3cccc(Br)c3)c2cc1OC.Cl [GI230329]	21	3	97.1	41	72	0	0	6	22	0
COc1ccc(Nc2nccc(N3CCC(NC(=O)C(C)c4ccc(Cl)cc4)C3)n2)cc1 (stereo not shown) [GSK1379735]	7	18	11	9	0	0	0	0	0	0
O=c1cc(N2CCOCC2)nc2n(Cc3ccccc3F)ccn12 [GSK2297428]	3	11	0	0	0	0	0	0	19	0
Fc1ccc(-c2nn3cccc(F)c3c2-c2ccncc2)cc1 [GW475620]	10	0	39	0	30	21	10	0	4	0
Fc1ccc(-c2nc3n(c2-c2ccncc2)CCS3)cc1 [GI98581]	2	7	0	3	8	10	25	5	0	0
CCc1ccc(-c2ccc3c(c2)-c2n[nH]cc2S(=O)(=O)N3C)cc1	8	0	40	15	0	0	7	0	0	5
Fc1ccc(-c2nc[nH]c2-c2ccncc2)cc1 [SB-217360]	0	3	41	5	10	2	0	0	12	0
O=c1cc(N2CCOCC2)nc2n(Cc3cccc(Cl)c3Cl)c3ccccc3n12 [GSK2299009]	0	33	6	0	10	0	15	26	45	0
CCn1c(-c2ccccc2)nc2cnccc21 [SB-733416]	16	0	0	0	0	0	18	0	0	37
O=C1NC(=O)C(c2ccc(Cl)cc2)=C1Nc1ccc(O)cc1 [SB-340867]	0	0	0	0	26	0	0	0	0	0
Nc1ncnc2occ(-c3ccc4c(c3)CCN4C(=O)Cc3cc(F)ccc3F)c12 [GSK2645446]	6	87	30	11	0	0	0	21	0	0
O=C(Nc1n[nH]c2nc(-c3cccs3)c(Br)cc12)C1CCCC1 [SB-743341]	22	22	0	3	0	0	10	9	0	0
O=C1NC(=O)C(c2ccc(Cl)cc2)=C1Nc1cccc(Cl)c1 [SB-317651]	0	8	14	0	0	0	8	0	0	0
O=C(Nc1n[nH]c2cc(-c3ccsc3)ccc12)C1CC1 [SB-732932]	9	18	0	5	9	0	7	0	1	3
Cc1ccc(NC(=O)c2ccc(Cl)cc2)cc1-c1ccc(C(=O)Nc2ccncc2)cc1 [GSK1398467]	30	0	30	0	12	0	0	0	19	0
COc1ccc(CSc2nnc(-c3ccc4ncsc4c3)o2)cc1C(F)(F)F	18	0	0	0	0	0	30	0	0	0

SMILES	%Inh [1] [%]	%Inh [2] [%]	%Inh [3] [%]	%Inh [4] [%]	%Inh [5] [%]	%Inh [6] [%]	%Inh [7] [%]	%Inh [8] [%]	%Inh [9] [%]	%Inh [10] [%]
Cc1ccc(-c2nc(Nc3ccncc3)c3ccccc3n2)s1 [GSK189015]	22	2	0	0	31	17	100	0	0	0
CCCCc1nn2ncccc2c1-c1ccnc(NC2CC2)n1 [GW684374]	4	39	21	0	16	0	0	3	27	0
Cn1cnc2c(N)ncnc21 [SKF-97623]	52	0	35	0	39	77	0	0	0	0
Cc1ccc(NC(=O)Nc2ccccc2)cc1-c1ccc(C(=O)Nc2ccncc2)cc1 [GSK1398471]	26	12	0	0	0	6	0	8	18	0
CC(=O)c1cccc(NC(=O)NC2CCN(c3ccnc(Nc4ccc(F)cc4)n3)C2)c1 (stereo not shown) [GSK1379710]	4	19	15	8	6	0	0	0	30	12
O=C(Nc1n[nH]c2nc(-c3ccco3)c(Br)cc12)C1CCN(Cc2ccccc2)C1.O=C(O)[C@H](O)[C@@H](O)C(=O)O (stereo not shown) [SB-742034]	0	34	0	0	13	8	1	0	0	0
COc1ccc2cc(-c3nc(-c4ccccc4C(C)C)[nH]c3-c3ccncc3)ccc2c1 [SB-660566]	6	0	5	0	52	0	0	0	15	0
CS(=O)(=O)CCNCc1nc(-c2ccc3ncnc(Nc4ccc5c(cnn5Cc5ccccc5)c4)c3c2)cs1.Cl.Cl [GW569716]	8	21	100	98	92.4	4	10	0	0	0
Cc1ccc(NC(=O)Nc2ccc(Cl)c(C(F)(F)F)c2)cc1-c1ccc(C(=O)Nc2ccncc2)cc1 [GSK1398470]	12	18	0	0	6	15	12	10	10	0
COc1cccc(C2=C(Nc3cc(Cl)c(O)c(Cl)c3)C(=O)NC2=O)c1 [SB-390767]	18	46	0	3	4	0	0	0	0	0
Cc1ccccc1-c1cc(-c2c[nH]nc2-c2ccccn2)ccn1 [GW680061]	10	4	22	0	25	1	0	0	25	0
Nc1cccc(-c2ccc3c(N)n[nH]c3c2)n1 [GSK2192730]	5	0	0	0	0	0	0	0	35	8
COc1ccc(Nc2nccc(N3CCC(NC(=O)C(C)c4ccc(Cl)cc4)CC3)n2)cc1 (stereo not shown) [GSK1379812]	0	100	19	19	0	0	4	2	0	0
CC(C)c1ccc(O)cc1Nc1ccnc2ccc(C(F)(F)F)cc12 [GW482059]	0	0	10	0	0	0	0	0	0	0
COC(=O)C(NC(=O)NC1CCN(c2ccnc(Nc3ccc(F)cc3)n2)C1)c1ccccc1 (stereo not shown) [GSK1379712]	6	92	20	0	0	2	0	0	24	13
COc1ccc(Nc2nccc(N3CCC(NC(=O)c4cc5ccccc5s4)C3)n2)cc1 (stereo not shown) [GSK1379738]	0	17	1	8	0	0	0	0	15	0
Cc1ccc(NC(=O)Nc2ccccc2F)cc1-c1ccc(C(=O)Nc2ccncc2)cc1 [GSK1398477]	21	20	8	0	0	8	9	11	20	0
